How the values were obtained:
Experiment in all cases: phenotypically active (imaging signature differs from DMSO and reproducible) at any of 0.3-9 uM (binary (1 = active, 0 = inactive)); higher = active
Conditions in all cases: treatment time: 24 h
[1] = system: A549-ACTB-RAB5A
Outline: (§1)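 Cells from fifteen gene-edited reporter lines (A549, HepG2 and WPMY1) were treated for 24 h at 0.3, 1, 3 or 9 µM and imaged live, four wells per condition. Features were normalised per well to solvent control wells. A condition deviated if ≥3 of 4 wells passed the 95th percentile of control Euclidean distances and was reproducible if its median replicate Pearson correlation beat the 95th percentile of non-replicates; phenotypic activity needed both.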

[2] = system: A549-CANX-COX4
Outline: as §1

[3] = system: A549-GM130-SQSTM1
Outline: as §1

[4] = system: A549-TP53BP1-CLTA
Outline: as §1

[5] = system: A549-TUBA1B-RELA
Outline: as §1

[6] = system: HepG2-ACTB-RAB5A
Outline: as §1

[7] = system: HepG2-CANX-COX4
Outline: as §1

[8] = system: HepG2-GM130-SQSTM1
Outline: as §1

[9] = system: HepG2-TP53BP1-CLTA
Outline: as §1

[10] = system: HepG2-TUBA1B-RELA
Outline: as §1

[11] = system: WPMY1-ACTB-RAB5A
Outline: as §1

[12] = system: WPMY1-CANX-COX4
Outline: as §1

[13] = system: WPMY1-GM130-SQSTM1
Outline: as §1

[14] = system: WPMY1-TP53BP1-CLTA
Outline: as §1

[15] = system: WPMY1-TUBA1B-RELA
Outline: as §1

Measured: phenotypically active

Cc1cnc(C(=O)NCCc2ccc(S(=O)(=O)NC(=O)NC3CCCCC3)cc2)cn1 [glipizide]
inactive: [1] 0 | [2] 0 | [3] 0 | [4] 0 | [5] 0 | [6] 0 | [7] 0 | [8] 0 | [9] 0 | [10] 0 | [11] 0 | [12] 0 | [13] 0 | [14] 0 | [15] 0

O=c1ncccn1[C@@H]1O[C@H](CO)[C@@H](O)[C@H]1O [Zebularine]
inactive: [1] 0 | [2] 0 | [3] 0 | [4] 0 | [5] 0 | [6] 0 | [7] 0 | [8] 0 | [9] 0 | [10] 0 | [11] 0 | [12] 0 | [13] 0 | [14] 0 | [15] 0

Cc1[nH]c(=O)c(C#N)cc1-c1ccncc1 [Milrinone]
inactive: [1] 0 | [2] 0 | [3] 0 | [4] 0 | [5] 0 | [6] 0 | [7] 0 | [8] 0 | [9] 0 | [10] 0 | [11] 0 | [12] 0 | [13] 0 | [14] 0 | [15] 0

CC(C)OC(=O)C(C)(C)Oc1ccc(C(=O)c2ccc(Cl)cc2)cc1 [Fenofibrate]
inactive: [1] 0 | [2] 0 | [3] 0 | [4] 0 | [5] 0 | [6] 0 | [7] 0 | [8] 0 | [9] 0 | [10] 0 | [11] 0 | [12] 0 | [13] 0 | [14] 0 | [15] 0

N[C@@H](Cc1ccc(O)c(O)c1)C(=O)O [levodopa]
inactive: [1] 0 | [2] 0 | [3] 0 | [4] 0 | [5] 0 | [6] 0 | [7] 0 | [8] 0 | [9] 0 | [10] 0 | [11] 0 | [12] 0 | [13] 0 | [14] 0 | [15] 0

Cc1ccccc1Sc1ccc(/C=C2/SC(=S)NC2=O)cc1[N+](=O)[O-]
inactive: [1] 0 | [2] 0 | [3] 0 | [4] 0 | [5] 0 | [6] 0 | [7] 0 | [8] 0 | [9] 0 | [10] 0 | [11] 0 | [12] 0 | [13] 0 | [14] 0 | [15] 0

C#C[C@]1(O)CC[C@H]2[C@@H]3CCC4=CC(=NO)CC[C@@H]4[C@H]3CC[C@@]21CC [norelgestromin]
inactive: [1] 0 | [2] 0 | [3] 0 | [4] 0 | [5] 0 | [6] 0 | [7] 0 | [8] 0 | [9] 0 | [10] 0 | [11] 0 | [12] 0 | [13] 0 | [14] 0 | [15] 0

O=[N+]([O-])c1cc([N+](=O)[O-])c(/C=C/c2ccc(Cl)c(Cl)c2)cc1/C=C/c1ccc(Cl)c(Cl)c1
inactive: [1] 0 | [2] 0 | [3] 0 | [4] 0 | [5] 0 | [6] 0 | [7] 0 | [8] 0 | [9] 0 | [10] 0 | [11] 0 | [12] 0 | [13] 0 | [14] 0 | [15] 0

NC(=O)c1cn(Cc2c(F)cccc2F)nn1 [rufinamide]
inactive: [1] 0 | [2] 0 | [3] 0 | [4] 0 | [5] 0 | [6] 0 | [7] 0 | [8] 0 | [9] 0 | [10] 0 | [11] 0 | [12] 0 | [13] 0 | [14] 0 | [15] 0

CCCc1nc(C(C)(C)O)c(C(=O)OCc2oc(=O)oc2C)n1Cc1ccc(-c2ccccc2-c2nnn[nH]2)cc1 [olmesartan-medoxomil]
inactive: [1] 0 | [2] 0 | [3] 0 | [4] 0 | [5] 0 | [6] 0 | [7] 0 | [8] 0 | [9] 0 | [10] 0 | [11] 0 | [12] 0 | [13] 0 | [14] 0 | [15] 0

From the supplement of paper PMC7411054
